Most compounds without a hit are left out; they make up all but 2.5% or so of the library.
Pol kappa inh: qHTS for Inhibitors of Polymerase Kappa; purified Pol kappa, fluorescent DNA synthesis assay, 10 min; Potency, µM (highest dose often 107 µM), without a hit: at the highest dose activity, negative = inhibition, actives largely listed as inhibitors; 0.53% of 400,000 active; further: on the % scale 0 is the no-effect control and ±100 the full control effect
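Kinetic fluorescence screen: compound preincubated 15 min RT with 10 nM enzyme; 50 nM substrate (final) initiates; reads at 0/10 min.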
POLI inh: qHTS for Inhibitors of Polymerase Iota | DNA polymerase iota (Homo sapiens), Q9UNA4 | Pol iota fluorescent replication assay, 10 min | Potency, µM (doses to about 115 µM), without a hit: at the highest dose activity, negative = inhibition, usual class: inhibitors | 1% of 390,000 active | AID 588590, 2011
Target sequence (Q9UNA4 whole entry, looked up): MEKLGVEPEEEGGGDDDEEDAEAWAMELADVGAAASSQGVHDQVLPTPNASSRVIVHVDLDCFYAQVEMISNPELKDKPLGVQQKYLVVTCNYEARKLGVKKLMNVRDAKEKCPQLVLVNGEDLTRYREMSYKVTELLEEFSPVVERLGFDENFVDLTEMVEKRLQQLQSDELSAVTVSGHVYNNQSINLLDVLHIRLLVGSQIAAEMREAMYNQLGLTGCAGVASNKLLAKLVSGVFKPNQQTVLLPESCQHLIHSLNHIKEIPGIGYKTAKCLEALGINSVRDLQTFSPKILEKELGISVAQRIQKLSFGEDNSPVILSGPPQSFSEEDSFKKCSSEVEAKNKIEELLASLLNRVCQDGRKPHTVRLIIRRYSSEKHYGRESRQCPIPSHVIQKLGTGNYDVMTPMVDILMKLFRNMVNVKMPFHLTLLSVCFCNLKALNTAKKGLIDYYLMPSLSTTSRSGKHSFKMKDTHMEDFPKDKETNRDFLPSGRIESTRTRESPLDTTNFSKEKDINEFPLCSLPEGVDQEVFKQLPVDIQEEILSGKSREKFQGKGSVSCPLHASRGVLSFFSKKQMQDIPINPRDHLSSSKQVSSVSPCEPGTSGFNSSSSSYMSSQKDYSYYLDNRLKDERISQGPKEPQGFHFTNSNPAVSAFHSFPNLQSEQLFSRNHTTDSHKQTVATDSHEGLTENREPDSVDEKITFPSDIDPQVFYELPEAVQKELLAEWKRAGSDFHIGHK
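Pol iota at 10 nM preincubated 15 min with compounds at room temperature; reaction started with fluorescent substrate, 50 nM final. Fluorescence read kinetically at 0 and 10 min; buffer-only wells as negative control.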
APE1 inh-1: qHTS Assay for Inhibitors of the Human Apurinic/apyrimidinic Endonuclease 1 (APE1); DNA repair nuclease/redox regulator APEX1 (Homo sapiens), P27695; recombinant APE1, TAMRA/BHQ-2 abasic DNA cleavage fluorescence; Potency, µM (doses to about 65.8 µM), inactives show at the highest dose activity change, negative = inhibition, usual class: inhibitors; 0.35% of 350,000 active;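 further: plate controls were vehicle for no effect and reference inhibitor for full effect; nearly all actives have a fitted effect of over 55% in size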
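Readout is kinetic fluorescence (ex 525, em 598 nm) from cleavage of 50 nM TAMRA/BHQ-2 THF abasic duplex by 0.75 nM APE1, compound added 15 min beforehand at RT.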
Pol beta inh: qHTS Assay for Inhibitors of DNA Polymerase Beta; P06746; Pol beta primer extension/strand displacement, fluorescence kinetic; Potency, µM (titrated, usually from 114 µM), for the others: at the top dose activity change, negative = inhibition, most hits filed as inhibitors; 1.3% of 340,000 active; AID 485314, 2010; further: on the % scale 0 is the no-effect control and ±100 the full control effect
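Curves were derived by four-parameter Hill fits of normalized qHTS data. The kinetic fluorescent primer-extension read was taken at 0 and 10 min after 50 nM substrate, following a 15 min room-temperature preincubation of 10 nM enzyme with compounds.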
POLH inh: qHTS for Inhibitors of Polymerase Eta; DNA polymerase eta (Homo sapiens), Q9Y253; recombinant Pol eta, fluorescent DNA replication assay; Potency, µM (titrated, usually from 114 µM), inactives show top-dose activity change, negative = inhibition, most hits filed as inhibitors; 1.2% of 390,000 active; further: on the % scale 0 is the no-effect control and ±100 the full control effect
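Pol eta at 10 nM preincubated with compounds 15 min at room temperature; reaction started with fluorescent substrate (50 nM final) and read kinetically at 0 and 10 min.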
L3MBTL1 block: qHTS Assay for the Inhibitors of L3MBTL1; Lethal(3)malignant brain tumor-like protein 1 (Homo sapiens), Q9Y468; AlphaScreen L3MBTL1–H3K9me1 peptide binding; Potency, µM (top dose mostly 57.1 µM), for the others: at the top dose activity, negative = inhibition, actives largely listed as inhibitors; 0.66% of 230,000 active; AID 485360, 2010; further: on the % scale 0 is the no-effect control and ±100 the full control effect; nearly all actives have a fitted effect of over 60% in size
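Read-out is AlphaScreen signal from streptavidin donor and nickel chelate acceptor beads (10 ug/mL final each) bridging L3MBTL1 (50 nM) and biotinylated K9-monomethylated H3(1-15) peptide (75 nM), after 30 min compound exposure at room temperature.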
APE1 dye cs: Counterscreen for APE1 Inhibitors: Fluorescent Dye Displacement Assay | shares compounds with APE1 inh-1 | DNA fluorescent dye displacement counterscreen, fluorescence | Potency, µM (doses to about 28.5 µM), without a hit: at the highest dose activity change, negative = inhibition, most hits filed as inhibitors | 7% of 480 active | AID 2564, 2010;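 further: loss of thiazole orange fluorescence as the dye is displaced from duplex DNA; 0% = ThO with dsDNA and no compound and -100% = ThO without dsDNA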
Endo IV inh: Counterscreen for APE1 Inhibitors: qHTS Assay for Inhibitors of Endonuclease IV. 4% of 560 active. E. coli Endo IV, fluorogenic AP-site DNA cleavage. Potency, µM (series often up to 27.1 µM), without a hit: at the top dose activity change, negative = inhibition, hits mostly inhibitors. shares compounds with APE1 inh-1;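 further: plate controls were uninhibited enzyme wells for no effect and no enzyme buffer wells for full effect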
APE1 inh-2: Confirmation qHTS Assay for Inhibitors of the Human Apurinic/apyrimidinic Endonuclease 1 (APE1); shares compounds with APE1 inh-1; purified APE1, fluorogenic abasic-site DNA cleavage; Potency, µM (highest dose often 57.1 µM), for the others: at the top dose activity change, negative = inhibition, usual class: inhibitors; 44% of 750 active; AID 2572, 2010; further: on the % scale 0 is the no-effect control and ±100 the full control effect; nearly all actives have a fitted effect of over 30% in size
APE1 FP inh: qHTS FP-Based Assay for Inhibitors of the Human Apurinic/apyrimidinic Endonuclease 1 (APE1); 7% of 480 active; APE1 binding to TAMRA-labelled double-stranded DNA, fluorescence polarization displacement; shares compounds with APE1 inh-1; AID 2573, 2010; Potency, µM (series often up to 28.5 µM), inactives show at the top dose activity, negative = inhibition, hits mostly inhibitors; further: on the % scale 0 is the no-effect control and ±100 the full control effect
An asterisk follows results filed as active; u = inconclusive; x = no result given; ! = not confirmed by another sample; [ ] = dose if it differs, or a comment. The call rests on the fitted dose curve; in most records, active means well fitted curve in the direction sought with a large enough effect; inconclusive means small, poorly fitted or top-dose-only effect, or another doubt; inactive means no such curve, though single readings can be large; an effect the other way counts as inactive or inconclusive. Potency means the concentration at half of the fitted maximal effect.

SMILES	Pol kappa inh	POLI inh	APE1 inh-1	Pol beta inh	POLH inh	L3MBTL1 block	APE1 dye cs	Endo IV inh	APE1 inh-2	APE1 FP inh
CN(C)C(=O)Nc1ccc(Cl)c(Cl)c1	-5.7%[19.4 µM]	x	u	x	x	x	-2.6%[57.1 µM]	20.0%[57.1 µM]	31.6µM*	10.2%[57.1 µM]
O=C(Cn1c(=O)oc2cc(S(=O)(=O)NCc3ccccc3)ccc21)N(CCO)Cc1ccccc1	-11.2%[60.1 µM]	10.8%	x	9.1%	-10.8%	x	x	x	x	x
COc1cccc(NC(=O)CCc2c(C)nc3ncnn3c2C)c1	3.4%	7.6%	x	34.7%	-11.8%	x	x	x	x	x
O=C(COC(=O)c1ccc(S(=O)(=O)NCc2ccco2)cc1)Nc1ncc(Cl)cc1Cl	-11.4%	64.0%	-1.0%	u	-27.9%	-16.5%	x	x	x	x
CN(C)/[N+]([O-])=N/Oc1ccc([N+](=O)[O-])cn1	6.6%	31.4%	x	x	x	x	x	x	x	x
O=S(=O)(NC1CCCCC1)c1cccc(-c2nnc(-c3ccccc3)o2)c1	-7.6%	12.1%	u	23.5%	1.7%	4.2%	1.1%	-6.3%	-3.6%[24.4 µM]	-9.8%
Cc1ccc(NC(=O)CN2C(=O)S/C(=C\c3ccc(-c4cccc(C(=O)O)c4C)o3)C2=O)cc1	x	x	u	100µM*	x	x	x	x	39.8µM*	x
COc1ccc(/C=C/C(=O)NC(=S)Nc2ccc(C(=O)O)cc2)cc1	-15.8%	u	-11.5%	-15.5%	u	5.8%	x	x	-12.6%	x
Cc1ccc(CSc2nnc(SCC(=O)N/N=C/c3c[nH]c4ccccc34)s2)cc1	-22.2%	3.55µM*	9.2%	7.94µM*	u	x	x	x	-24.4%	x
O[C@@](CCN1CCCCC1)(c1ccccc1)C1CCCCC1	2.7%[12 µM]	x	-72.2%[21 µM]	x	x	x	-3.2%	17.3%	2.2%[24.4 µM]	u
Cn1c(=O)[nH]c(=O)c2c1nc(SCc1ccccc1Cl)n2CC(N)=O	x	x	-4.8%	48.5%	x	0.4%	x	x	x	x
N#Cc1nc(Nc2ccccc2)nc(NC2CCCCC2)n1	x	x	35.5µM*	x	x	x	-6.2%[57.1 µM]	16.6%[57.1 µM]	-2.5%	u
C#CCCCCCCCCCCCc1ccco1	-6.8%[60.1 µM]	x	0.2%	x	x	x	x	x	x	x
COc1cc([N+](=O)[O-])cc(/C=N/NC(=O)CC#N)c1O	x	x	u	u	x	x	-6.9%	1.1%	u	u
CCN(c1ccc(OC)cc1)S(=O)(=O)c1ccc2c(c1)CCN2C(=O)CCC(=O)O	-40.2%	-22.0%[58.9 µM]	-0.7%	2.6%	-1.7%	1.1%	x	x	x	x
Cc1cccc(NC(=O)CN2C(=O)N/C(=C\c3cccn3-c3cccc(C(=O)O)c3)C2=O)c1	u	50.1µM*	u	14.1µM*	u	x	-1.0%	8.8%	u	1.9%
COCc1cc(O)c(O)c(O)c1-c1c(COC)cc(O)c(O)c1O	0.212µM*	2.82µM*	0.178µM*	x	x	x	6.5%[57.1 µM]	144.4%[57.1 µM]	0.316µM*	6.4%[57.1 µM]
COc1ccc(-c2nc3n(n2)C(=O)CC(c2ccco2)S3)cc1 (stereo not drawn)	u	u	u	22.4µM*	u	u	-8.0%	5.3%	u	-17.4%
COc1cc(-c2ccc(N=Nc3ccc4c(S(=O)(=O)O)cc(S(=O)(=O)O)c(N)c4c3O)c(OC)c2)ccc1N=Nc1ccc2c(S(=O)(=O)O)cc(S(=O)(=O)O)c(N)c2c1O	0.251µM*	x	1.41µM*	x	x	x	x	6.31µM*!	1µM*	x
COc1ccc2cc3cc(C(=O)NCc4cccs4)oc3nc2c1	-22.8%	u	0.6%	22.4µM*	u	x	x	x	-11.5%	x
C=CCN1C(=O)/C(=C2/Sc3ccccc3N2CC)SC1=S	-5.7%	16.3%	-18.4%	u	-4.1%	7.9%	x	x	x	x
Cc1nn(-c2ccc(F)cc2)c(Cl)c1/C=N/NC(=O)c1cccs1	-11.6%	1.9%	5.2%	-12.4%	u	9.8%	x	x	x	x
O=C(Nc1cccc(F)c1)c1ccc(-c2ccccc2)s1	1.7%	-0.3%	x	26.5%	3.3%	x	x	x	x	x
CN1CCc2cc3c(c4c2[C@H]1[C@H](O)c1ccccc1-4)OCO3	u	u	u	44.7µM*	-23.7%	-3.0%	4.47µM*	8.91µM*	11.2µM*	12.6µM*
Cc1cc(C)nc(N2N=C(CSc3ccc(Cl)cc3)CC2=O)n1	-29.7%	29.0%	2.82µM*	-16.9%	0.4%	x	-9.6%	-0.7%	u	-2.7%
COc1cccc2c1C(=O)/C(=C\c1ccc(N(C)C)cc1)C2	-9.4%	22.6%	x	x	x	x	x	x	x	x
CN(C(=O)CCc1nc(-c2ccccc2F)no1)c1ccc(Cl)cc1	0.0%	7.9%	x	-9.4%	-10.0%	x	x	x	x	x
COc1ccnc(Oc2ccccc2)c1C(N)=O	-1.9%	70.7%	-63.8%	49.1%	-3.4%	-9.6%	-10.0%	3.9%	-10.8%[24.4 µM]	u
c1ccc(-c2ccc(-c3csc4ncnc(Sc5nnnn5-c5ccccc5)c34)cc2)cc1	7.9%	6.3%	x	x	x	x	x	x	x	x

Screens from PubChem.
